# Test results published in ChEMBL document CHEMBL3988442, “University of Dundee, Small-Polar-MMV Screening Library” (2021).
# For some assays here: Measured potencies and affinities stand elsewhere.
# Assays:
# Set-up in all cases: scale not given: direction of the effect not stated beside the values
# [1] = biological target: Protein translocase subunit SecA (Escherichia coli (strain K12)) (UniProt P10408); experiment: Assay to Identify E. coli SecA ATPase Inhibitors; type: functional; settings: 30 µM
# [2] = biological target: T1, Ubiquitin-activating enzyme e1, putative (Leishmania donovani (strain BPK282A1)) (UniProt E9BSI1); experiment: Leishmania donovani Ubiquitin Activating Enzyme (LdE1); type: functional; settings: 30 µM
# T1 sequence (whole entry): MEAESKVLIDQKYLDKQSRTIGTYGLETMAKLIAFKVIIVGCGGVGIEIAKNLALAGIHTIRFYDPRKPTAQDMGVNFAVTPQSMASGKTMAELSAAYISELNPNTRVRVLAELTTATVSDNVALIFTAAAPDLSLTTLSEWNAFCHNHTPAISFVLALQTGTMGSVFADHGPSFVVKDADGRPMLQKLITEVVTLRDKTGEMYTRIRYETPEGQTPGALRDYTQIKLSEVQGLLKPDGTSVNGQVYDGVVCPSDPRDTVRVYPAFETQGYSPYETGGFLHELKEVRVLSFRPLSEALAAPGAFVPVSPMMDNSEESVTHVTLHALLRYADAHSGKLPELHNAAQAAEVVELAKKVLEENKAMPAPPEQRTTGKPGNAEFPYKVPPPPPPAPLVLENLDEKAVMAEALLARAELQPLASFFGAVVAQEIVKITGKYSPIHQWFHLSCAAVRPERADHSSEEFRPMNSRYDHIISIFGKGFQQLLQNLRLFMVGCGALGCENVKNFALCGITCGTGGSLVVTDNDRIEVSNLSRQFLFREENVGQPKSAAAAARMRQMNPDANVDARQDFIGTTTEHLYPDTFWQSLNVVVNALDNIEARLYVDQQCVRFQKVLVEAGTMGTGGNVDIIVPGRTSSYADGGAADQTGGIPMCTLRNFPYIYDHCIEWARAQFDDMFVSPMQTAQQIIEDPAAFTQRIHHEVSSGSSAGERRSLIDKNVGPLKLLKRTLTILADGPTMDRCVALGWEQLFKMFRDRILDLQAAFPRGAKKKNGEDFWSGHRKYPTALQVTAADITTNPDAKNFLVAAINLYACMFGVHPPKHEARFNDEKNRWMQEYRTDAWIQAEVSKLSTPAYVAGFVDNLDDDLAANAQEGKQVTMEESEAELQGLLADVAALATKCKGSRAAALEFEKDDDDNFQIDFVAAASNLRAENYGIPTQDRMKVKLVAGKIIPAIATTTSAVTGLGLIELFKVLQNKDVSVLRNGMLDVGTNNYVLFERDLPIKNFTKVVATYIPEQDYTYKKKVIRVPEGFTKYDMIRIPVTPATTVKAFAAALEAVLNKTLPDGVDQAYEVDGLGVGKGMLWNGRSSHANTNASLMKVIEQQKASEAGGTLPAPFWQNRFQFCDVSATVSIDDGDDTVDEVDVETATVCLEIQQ
# [3] = biological target: Sialic acid-binding Ig-like lectin 9 (Homo sapiens) (UniProt Q9Y336); experiment: Hs-Siglec9 ALPHAscreen SOP 20170721; settings: 10 µM
# [4] = test system: Trypanosoma cruzi; experiment: Trypanosoma cruzi phosphomannomutase and mannose-1-phosphate guanylyltransferase assay; type: functional; settings: 10 µM
# [5] = biological target: T2, Arginase-2, mitochondrial (Homo sapiens) (UniProt P78540); experiment: in vitro enzyme assay to detect the production of urea directly proportional to the activity of Arginase II; type: functional; settings: 33.3 µM; further: in the data most compounds retested in dose-response had high values
# T2 sequence (whole entry): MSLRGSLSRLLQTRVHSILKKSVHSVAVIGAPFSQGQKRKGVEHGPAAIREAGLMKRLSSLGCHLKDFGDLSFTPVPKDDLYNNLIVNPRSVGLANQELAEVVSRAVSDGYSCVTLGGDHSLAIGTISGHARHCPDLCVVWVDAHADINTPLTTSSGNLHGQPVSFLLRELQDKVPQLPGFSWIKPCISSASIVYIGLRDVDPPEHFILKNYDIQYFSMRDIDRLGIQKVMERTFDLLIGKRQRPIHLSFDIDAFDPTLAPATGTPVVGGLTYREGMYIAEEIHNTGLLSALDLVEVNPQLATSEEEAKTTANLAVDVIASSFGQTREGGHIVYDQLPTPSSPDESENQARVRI
# [6] = biological target: T3, Proteasome subunit beta (Trypanosoma cruzi) (UniProt O96673); experiment: Trypanosoma cruzi proteasome chymotrypsin-like activity (TcProtChymo) assay.; further: in the data most compounds retested in dose-response had high values; type: functional; settings: 9.37 µM
# T3 sequence (whole entry): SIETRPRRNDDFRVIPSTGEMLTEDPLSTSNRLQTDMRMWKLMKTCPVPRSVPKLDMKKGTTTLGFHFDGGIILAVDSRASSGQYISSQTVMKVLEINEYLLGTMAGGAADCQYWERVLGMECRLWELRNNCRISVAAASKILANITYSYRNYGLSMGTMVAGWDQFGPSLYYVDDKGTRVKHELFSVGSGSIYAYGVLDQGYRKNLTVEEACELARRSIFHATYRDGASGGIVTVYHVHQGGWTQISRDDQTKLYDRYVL
# [7] = species on record: Homo sapiens; experiment: To identify inhibition of the IFN signalling (Jak-Stat) pathway via expression of an eGFP reporter gene under the control of an IFN-stimulated response element (ISRE) containing MxA promoter.; type: functional; settings: 30 µM
# [8] = biological target: T4, Tyrosyl-tRNA synthetase, putative (Trypanosoma cruzi (strain CL Brener)) (UniProt Q4DSP6); experiment: Trypanosoma cruzi tyrosyl tRNA synthetase (TcYRS) _High Tyrosine SOP; type: functional; settings: 30 µM; further: in the data most compounds retested in dose-response had high values
# T4 sequence (whole entry): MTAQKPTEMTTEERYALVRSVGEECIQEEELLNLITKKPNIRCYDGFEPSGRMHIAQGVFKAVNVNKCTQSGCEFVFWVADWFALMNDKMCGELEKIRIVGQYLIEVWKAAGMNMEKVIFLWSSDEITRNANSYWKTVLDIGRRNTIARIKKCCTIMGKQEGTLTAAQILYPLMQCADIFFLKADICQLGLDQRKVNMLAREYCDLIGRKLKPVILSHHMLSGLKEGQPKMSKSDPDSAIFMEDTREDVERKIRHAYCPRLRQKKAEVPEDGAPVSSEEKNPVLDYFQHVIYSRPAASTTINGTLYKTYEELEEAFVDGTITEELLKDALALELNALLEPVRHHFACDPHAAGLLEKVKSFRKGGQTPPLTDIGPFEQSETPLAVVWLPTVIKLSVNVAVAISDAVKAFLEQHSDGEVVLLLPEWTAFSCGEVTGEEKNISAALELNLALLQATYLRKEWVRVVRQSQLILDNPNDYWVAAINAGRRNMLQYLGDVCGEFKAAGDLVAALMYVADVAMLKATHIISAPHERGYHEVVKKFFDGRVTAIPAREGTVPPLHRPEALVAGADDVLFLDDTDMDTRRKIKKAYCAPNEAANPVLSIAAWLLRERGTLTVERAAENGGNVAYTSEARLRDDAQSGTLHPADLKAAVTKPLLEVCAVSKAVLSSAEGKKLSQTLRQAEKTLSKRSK
# [9] = biological target: T4, Tyrosyl-tRNA synthetase, putative (Trypanosoma cruzi (strain CL Brener)); experiment: Trypanosoma cruzi tyrosyl tRNA synthetase (TcYRS) SOP; type: functional; settings: 30 µM
# [10] = biological target: Chromo domain-containing protein 1 (Saccharomyces cerevisiae (strain ATCC 204508 / S288c) (Baker's yeast)) (UniProt P32657); experiment: ScCHD-1 Enzyme Inhibition Assay; type: functional; settings: 30 µM; further: in the data most compounds retested in dose-response had high values
# Chromo domain-containing protein 1 (Saccharomyces cerevisiae (strain ATCC 204508 / S288c) (Baker's yeast)), sequence (P32657 whole entry, the tested form may be a part): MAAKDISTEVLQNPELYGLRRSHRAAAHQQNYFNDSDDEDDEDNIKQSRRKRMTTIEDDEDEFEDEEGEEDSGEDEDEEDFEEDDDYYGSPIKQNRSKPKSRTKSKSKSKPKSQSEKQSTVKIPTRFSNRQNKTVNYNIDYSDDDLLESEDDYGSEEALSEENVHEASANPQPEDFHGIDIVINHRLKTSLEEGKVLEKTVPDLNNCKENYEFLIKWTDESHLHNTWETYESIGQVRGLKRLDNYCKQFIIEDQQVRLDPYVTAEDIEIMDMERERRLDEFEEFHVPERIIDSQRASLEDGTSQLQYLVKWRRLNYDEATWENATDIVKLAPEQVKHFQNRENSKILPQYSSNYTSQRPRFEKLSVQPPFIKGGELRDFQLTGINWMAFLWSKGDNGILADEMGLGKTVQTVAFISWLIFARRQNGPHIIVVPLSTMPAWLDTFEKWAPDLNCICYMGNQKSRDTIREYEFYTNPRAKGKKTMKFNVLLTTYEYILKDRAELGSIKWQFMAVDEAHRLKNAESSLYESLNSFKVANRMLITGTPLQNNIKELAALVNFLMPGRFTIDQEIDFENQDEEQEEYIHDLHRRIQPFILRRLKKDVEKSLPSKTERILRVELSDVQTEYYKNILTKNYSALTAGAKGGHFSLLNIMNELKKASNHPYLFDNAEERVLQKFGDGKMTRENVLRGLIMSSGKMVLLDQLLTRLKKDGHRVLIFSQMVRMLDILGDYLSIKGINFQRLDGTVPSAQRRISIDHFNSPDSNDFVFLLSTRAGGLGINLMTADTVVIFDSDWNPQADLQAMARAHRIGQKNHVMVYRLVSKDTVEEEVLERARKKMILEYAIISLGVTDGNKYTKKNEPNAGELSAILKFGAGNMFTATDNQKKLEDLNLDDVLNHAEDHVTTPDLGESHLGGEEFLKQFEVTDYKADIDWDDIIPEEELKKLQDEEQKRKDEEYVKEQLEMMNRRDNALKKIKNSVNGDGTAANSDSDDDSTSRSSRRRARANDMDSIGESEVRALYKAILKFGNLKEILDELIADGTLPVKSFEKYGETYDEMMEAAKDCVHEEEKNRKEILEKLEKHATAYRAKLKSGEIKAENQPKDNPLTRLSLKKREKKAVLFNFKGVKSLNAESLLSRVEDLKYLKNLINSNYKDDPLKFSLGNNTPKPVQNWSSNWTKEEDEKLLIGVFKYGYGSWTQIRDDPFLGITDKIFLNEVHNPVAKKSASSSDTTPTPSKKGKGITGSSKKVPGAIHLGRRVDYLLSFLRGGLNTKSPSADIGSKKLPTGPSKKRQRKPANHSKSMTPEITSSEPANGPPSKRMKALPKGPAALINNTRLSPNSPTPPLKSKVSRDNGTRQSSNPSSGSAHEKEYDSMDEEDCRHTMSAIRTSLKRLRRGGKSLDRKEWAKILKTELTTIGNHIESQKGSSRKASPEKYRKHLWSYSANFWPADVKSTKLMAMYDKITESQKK
# Protein translocase subunit SecA (Escherichia coli (strain K12)), sequence (P10408 whole entry): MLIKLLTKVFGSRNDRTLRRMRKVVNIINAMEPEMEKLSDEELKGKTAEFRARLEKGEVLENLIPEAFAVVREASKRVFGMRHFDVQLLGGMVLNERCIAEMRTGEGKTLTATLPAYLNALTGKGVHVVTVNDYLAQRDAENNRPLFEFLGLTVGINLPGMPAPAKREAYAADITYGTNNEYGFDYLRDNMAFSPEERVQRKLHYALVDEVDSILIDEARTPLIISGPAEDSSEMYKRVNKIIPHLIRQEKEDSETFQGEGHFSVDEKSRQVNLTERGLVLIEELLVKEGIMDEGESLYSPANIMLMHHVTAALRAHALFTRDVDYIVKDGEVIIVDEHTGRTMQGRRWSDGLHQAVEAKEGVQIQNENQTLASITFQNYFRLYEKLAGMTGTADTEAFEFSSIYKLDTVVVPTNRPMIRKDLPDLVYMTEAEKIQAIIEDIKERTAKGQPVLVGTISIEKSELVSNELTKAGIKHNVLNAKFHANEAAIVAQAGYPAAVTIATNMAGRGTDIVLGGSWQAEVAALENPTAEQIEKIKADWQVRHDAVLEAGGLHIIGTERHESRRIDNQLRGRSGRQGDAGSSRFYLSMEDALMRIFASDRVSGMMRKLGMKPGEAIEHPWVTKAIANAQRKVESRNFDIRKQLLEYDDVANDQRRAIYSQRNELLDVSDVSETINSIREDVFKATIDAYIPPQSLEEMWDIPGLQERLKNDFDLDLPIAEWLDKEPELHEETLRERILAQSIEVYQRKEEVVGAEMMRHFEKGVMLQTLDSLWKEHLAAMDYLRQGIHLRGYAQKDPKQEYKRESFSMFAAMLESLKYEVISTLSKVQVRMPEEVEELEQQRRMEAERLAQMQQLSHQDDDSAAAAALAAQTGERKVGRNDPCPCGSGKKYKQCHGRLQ
# Sialic acid-binding Ig-like lectin 9 (Homo sapiens), sequence (Q9Y336 whole entry): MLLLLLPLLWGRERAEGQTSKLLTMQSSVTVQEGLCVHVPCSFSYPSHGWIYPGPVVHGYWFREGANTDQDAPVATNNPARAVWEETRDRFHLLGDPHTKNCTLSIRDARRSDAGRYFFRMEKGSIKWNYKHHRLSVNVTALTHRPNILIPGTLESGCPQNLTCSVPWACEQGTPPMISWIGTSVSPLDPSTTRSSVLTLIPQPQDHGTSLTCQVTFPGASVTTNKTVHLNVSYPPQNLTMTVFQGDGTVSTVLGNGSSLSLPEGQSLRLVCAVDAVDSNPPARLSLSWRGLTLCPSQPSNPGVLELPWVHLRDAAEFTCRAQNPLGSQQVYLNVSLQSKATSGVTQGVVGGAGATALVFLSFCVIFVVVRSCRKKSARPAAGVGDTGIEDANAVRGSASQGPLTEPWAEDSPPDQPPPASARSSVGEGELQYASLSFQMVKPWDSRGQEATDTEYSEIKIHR
SMILES,Percent Effect [1],Percent Effect [2],Percent Effect [3],Percent Effect [4],Percent Effect [5],Percent Effect [6],Percent Effect [7],Percent Effect [8],Percent Effect [9],Percent Effect [10]
NCc1cn(-c2ccccc2C(=O)NCc2cccc(Cl)c2)cn1,0.846%,9.33%,-1.67%,-7.3%,1.33%,6.4%,-3.19%,3.17%,12.5%,-24.5%
CCCN1CCCn2nc(CNS(=O)(=O)c3ccc(C)cc3)cc2C1,-8.28%,2.7%,2.48%,-5.72%,-3.85%,10.3%,5.89%,3.72%,9.76%,-1.82%
COCC1CC2(CCN(Cc3ccc(OC)cc3)CC2)CN1C(C)C (stereo not given),-6.15%,-9.09%,-0.064%,-1.66%,-4.05%,0.0883%,-19.4%,0.526%,2.56%,1.65%
Cc1nn(C)c(N(C)C)c1CNC(C)c1cccc(OC(C)C)c1 (stereo not given),2.06%,5.2%,13.8%,-0.746%,-7.58%,4.91%,15.4%,3.92%,18.8%,-11.9%
O=C(NCc1cc(O)ncn1)C1COc2ccccc2C1 (stereo not given),-3.59%,10.8%,17.9%,3.59%,12.9%,13%,9.77%,5.85%,17.1%,-2.86%
CC(C)NC(=O)N1CCC2(CC(=O)N(c3cccc(C#N)c3)C2)C1 (stereo not given),-4.66%,-16.9%,0.438%,-3.6%,-3.64%,9.8%,-4.77%,-0.526%,-35.9%,-0.524%
Cc1ccoc1-c1nnc(CN2CCn3c(nnc3C3CC3)C2)o1,-3.51%,0%,-0.995%,0.201%,0.444%,-4.16%,7.27%,-1.58%,-10.3%,-2.12%
Cc1nc(CN(C)C2CCN(Cc3ccc4ccccc4n3)C2)no1 (stereo not given),0.184%,-5.2%,-6.12%,7.28%,-9.22%,20.4%,10.1%,21.6%,30.6%,-10.1%
